Source: PubChem BioAssay AID977628 (Broad Institute, 2014)
The whole screen tested about 1,900 compounds, of which fewer than 10 were called active. Not shown: some 20% with an inconclusive outcome.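 The calls were made as follows: active = compound lowering the normal-ribosome reporter at least twice as much as the humanized-ribosome reporter, growth loss under a set limit; inconclusive = no clear call, values can overlap the other calls; inactive = the rest.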 A selection follows.

Assay: E. coli growth inhibition, wild-type GFP versus h24 humanized RFP strain, dose response, h24 mutant RFP vs wild-type GFP, cherry-pick (AID 977628)
Details: E. coli WT GFP strain growth, fluorescence, 24 h; series mostly up to 50 µM

outcome, inactive:
CCn1c(NC(=O)c2nn(C)cc2Br)nc2ccccc21
Cc1ccc(C(=O)NCC(=O)OCC(=O)Nc2cccc(S(=O)(=O)N3CCCC3)c2)cc1C
O=C(NCCc1ccccc1)c1cccc(NC(=O)c2ccccc2)c1
CNC(=O)c1ccsc1NC(=O)c1ccc(S(=O)(=O)N2CCc3ccccc32)cc1
O=C(N[C@@H](Cc1ccccc1)C(=O)OCc1ccccc1)c1nc[nH]c1C(=O)NC1CCNCC1
COc1ccccc1N1CCN(Cc2ccc(OC)c3ccccc23)CC1
Cc1n[nH]c(C)c1S(=O)(=O)N1CCCC(C(=O)Nc2ccc(Br)cc2)C1 (stereo not drawn)
COc1ccccc1CC(=O)NCCc1c[nH]c2ccccc12
CC(=O)Nc1ccc(CNc2nc(NCCN(C)C)nc3cc(-c4ccccc4)sc23)cc1
CC1CCCC(NC(=O)COC(=O)[C@@H]2CC(O)CN2S(=O)(=O)c2ccc3c(c2)OCCO3)C1C (stereo partly drawn)
CCc1cc2cc(OC)ccc2nc1SCC(=O)Nc1cc(OC)c(OC)cc1C(=O)O
Cc1ccc2c(N)c(C(=O)c3ccccc3)sc2n1
COc1ccc(C2=NN(C(=O)c3cccnc3)C(c3ccccc3)C2)cc1 (stereo not drawn)
Cc1ccc(-c2c[n+](CC(=O)Nc3ccccc3)c3n2CCC3)cc1
Cc1ccc(OCCCC(=O)NC(C)c2ccccc2)c(C)c1 (stereo not drawn)
O=C(NCc1ccc2c(c1)OCO2)c1sccc1Br
Cc1cccc(NC(=O)c2nc(S(=O)(=O)Cc3ccccc3)ncc2Cl)c1
Cn1cc(CCC(=O)NCc2ccc3c(c2)OCO3)c2ccccc21
Cc1ccc(S(=O)(=O)NC(C)C(=O)NCc2ccc(Cl)cc2)cc1 (stereo not drawn)
CCc1c(N=O)c(-c2ccccc2)n(O)[n+]1[O-]
COc1ccc2c(c1)c1ncn(Cc3ccccn3)c(=O)c1n2C
O=C(c1cccc(F)c1)N1CCN(c2ccc([N+](=O)[O-])c3cccnc23)CC1
C[C@@H]1CN([C@@H](C)CO)C(=O)c2cc(NS(=O)(=O)c3ccccc3)ccc2O[C@@H]1CN(C)Cc1ccc(C(=O)Nc2ccccc2N)cc1
